This note sets out measurements from PubChem BioAssay (NCATS).

Records with an inconclusive call do not appear. Where a call stands in place of a potency, no number is given. The source made the active and inactive calls. Calls follow the shape of the dose curve; as a rule, active = well fitted inhibition curve with a large enough effect; inconclusive = small, poorly fitted or top-dose-only effect; inactive = flat fitted curve, though single readings scatter. Where a SMILES comes first, the peptide text is derived from it. [ ]: non-standard residue; d: D form. pGlu = O=C1CC[C@@H](C(=O)O)N1

This experiment can be described thus: P-glycoprotein substrates identified in KB-8-5-11 adenocarcinoma cell line, qHTS therapeutic library screen (AID 1346987). Also: nearly all actives have a fitted effect of over 65% in size. The following applies: KB-8-5-11 (P-gp overexpressing) viability, CellTiter-Glo, 72 h; series mostly up to 44.5 µM. The procedure, abridged: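 Luminescence from CellTiter-Glo, read 5 min after addition, quantified survival of KB-8-5-11 (P-gp-overexpressing) cells exposed to compounds for 72 h. AC50 was derived from concentration-response curves.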
As for `CCCCCCCCCCCCCCCCCC(=O)OCC(C)O` (configuration not stated), the Potency result is “inactive”. In the case of `CCCOC(=O)c1ccccc1O`, the Potency result was “inactive”.

With `CO[C@H]1C[C@H](O[C@H]2[C@H](C)[C@@H](O[C@@H]3O[C@H](C)C[C@H](N(C)C)[C@H]3O)[C@@H](C)C[C@]3(CO3)C(=O)[C@H](C)[C@@H](O)[C@@H](C)[C@@H](C)OC(=O)[C@@H]2C)O[C@@H](C)[C@@H]1O`, the Potency entry is “inactive”. For `CC[C@H](C)[C@H](NC(=O)[C@H](Cc1ccccc1)NC(=O)[C@H](C)NC(=O)[C@H](CC(=O)O)NC(=O)[C@H](CCCCN)NC(=O)[C@H](CO)NC(=O)[C@@H]1CCCN1C(=O)[C@@H]1CCC(=O)N1)C(=O)NCC(=O)N[C@@H](CC(C)C)C(=O)N[C@@H](CCSC)C(N)=O` ([pGlu]PSKDAFIGLM-NH2) the value was “inactive”. The result for `CCCCC[C@H](O)/C=C/[C@@H]1[C@H]2C/C(=C/CCCC(=O)O)O[C@H]2C[C@H]1O` reads “inactive”. For `CC(C)CCC[C@@H](C)[C@H]1CC[C@H]2[C@@H]3CC[C@@H]4C[C@H](O)CC[C@]4(C)[C@H]3CC[C@]12C` the value was “inactive”.

On to `COc1ccc(-c2noc(CC(=O)O)c2-c2ccc(OC)cc2)cc1`, for which the Potency entry is “inactive”. The result for `Cc1ncc(C[n+]2csc(CCOP(=O)(O)OP(=O)(O)O)c2C)c(N)n1` reads “inactive”; that for `Cc1c(Cl)cccc1Nc1ncccc1C(=O)O`, “inactive”. On to `CC(=O)[O][Al][O]C(C)=O`, for which the Potency result is “inactive”. `CC(=O)Nc1c(I)c(C(=O)N[C@H]2C(O)O[C@H](CO)[C@@H](O)[C@@H]2O)c(I)c(N(C)C(C)=O)c1I` (some centres not stated): the Potency result is “inactive”.

Regarding `Cc1c(C)c2c(c(C)c1OC(=O)CCC(=O)O)CC[C@@](C)(CCC[C@H](C)CCC[C@H](C)CCCC(C)C)O2`, the Potency result was “inactive”. With `NC(=O)c1ccc[n+]([C@@H]2O[C@H](COP(=O)([O-])OP(=O)(O)OC[C@H]3O[C@@H](n4cnc5c(N)ncnc54)[C@H](O)[C@@H]3O)[C@@H](O)[C@H]2O)c1`, the Potency result was “inactive”. As to `CCC(O)c1ccccc1` (configuration not stated), the Potency entry was “inactive”. With `CO[C@H]1C[C@H](O[C@@H]2/C(C)=C/C[C@@H]3C[C@@H](C[C@]4(CC[C@H](C)[C@@H](C5CCCCC5)O4)O3)OC(=O)[C@@H]3C=C(C)/C(=N/O)[C@H]4OC/C(=C\C=C\[C@@H]2C)[C@]43O)O[C@@H](C)[C@@H]1O`, the Potency result was “inactive”. For `CC(C)(CO)[C@@H](O)C(=O)NCCC(=O)NCCSSCCNC(=O)CCNC(=O)[C@H](O)C(C)(C)CO`, the Potency entry is “inactive”.

Regarding `Cc1cccc(C)c1NC(=O)NC1=CCCN1C`, the Potency result was “inactive”.

As to `CC(C)C1=CC2=CC[C@@H]3[C@](C)(CCC[C@@]3(C)C(=O)O)[C@H]2CC1`, the Potency entry was “inactive”. The result for `C[Si](C)(C)O[Si](C)(C)C` reads “inactive”; that for `CCOC(=O)[C@H](CS)NCCN[C@@H](CS)C(=O)OCC`, “inactive”; that for `Cc1cc(C)c(NC(=O)C[C@H](CC(=O)O)c2cccc3ccccc23)c(C(=O)N2CCC3(CCCC3)CC2)c1`, “inactive”. The result for `C=CCN1CCCC1CNC(=O)c1cc(S(N)(=O)=O)cc(OC)c1OC` (configuration not stated) reads “inactive”; that for `C=Cc1ccc(S(=O)(=O)O)cc1`, “inactive”; that for `c1ccc2ccccc2c1`, “inactive”.

For the compound `OCC1(CO)COC(C(Cl)(Cl)Cl)OC1`, the Potency result is “inactive”.

Consider `Cc1ncc(COP(=O)(O)O)c(CN)c1O`, for which the Potency entry was “inactive”.

With `CCCCC`, the Potency entry is “inactive”.
